Out of some 300,000 compounds screened, about 2,300 (0.77%) were called active. For the sample, actives were picked, then their nearest neighbours and some compounds at random. A number with no mark means an inactive call.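 How the source made its calls: active means mean activation of at least 80% with every replicate also reaching 80%; inconclusive means mean reaches 80% but some replicate falls short; inactive means the rest.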

This experiment is described as follows: activators of MITF-driven TRPM1 promoter reporter, primary screen, cell-based, SK-MEL-5, luciferase, single point (AID 588334).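 Further: 0% = neutral control wells and 100% = parthenolide positive control wells.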 The conditions noted are these: SK-MEL-5 TRPM1-promoter luciferase, 24 h; at 12.5 µM; hits give high values; % of positive control, neutral wells = 0.
As to `CS(=O)(=O)N1CCc2cc(C(=O)Nc3ccccc3)ccc21`, the activation is 49.3%.

On to `Cc1ccc(OCc2cc(C(=O)N(C)CCn3ccnc3C)no2)cc1C`, for which the activation was 11%. In the case of `O=C1OCC2=C1C(c1ccc(Cl)cc1)c1cc3c(cc1O2)OCO3` (centres undefined) it was 3.92%. For `COc1cccc(CC(=NO)c2cccc(OC)c2)c1`, the activation is 1.7%.

As for `CSCCC1NC(=O)N(CC(=O)Nc2cccc(S(=O)(=O)N3CCCCCC3)c2)C1=O` (centres undefined), the activation is 11.8%.

`COc1ccc2nc(N3CCN(C(=O)c4ccc([N+](=O)[O-])o4)CC3)sc2c1`: the activation was -66.4%. Next, `CCOC(=O)C1=CN(Cc2ccc(Br)cc2)S(=O)(=O)N(C)C1C` (centres undefined): -0.639%; `COc1ccc(NC(=S)N2N=CCC2c2ccccc2)cc1` (centres undefined): 90.9% (active). Next, `CCOc1ccc(C(=O)Nc2cccc(-c3ccc4nncn4n3)c2)cc1`: 52.8%; `COc1cccc(NC(=O)c2ccccc2SC)c1`: 6.57%; `CCOc1ccccc1/C=N/Nc1nc2ccccc2o1`: 13.3%. In the case of `Cc1cc(NC(=O)C(C)SCC(=O)Nc2cccc(S(=O)(=O)N3CCCCCC3)c2)no1` (centres undefined) it was -15.9%.

For the molecule `CC(C)COC(=O)c1ccc(NC(=O)C2C3C=CC(C3)C2C(=O)O)cc1` (centres undefined), the activation is 105% (active). In the case of `CC(=O)N1CCc2ccc(N)cc21` it was -5.2%; in that of `COc1cccc(/C=N\Nc2nncc(-c3ccccc3)n2)c1`, 27.3%; in that of `COc1ccc2[nH]c3c(c2c1)CCN1C(=O)C(CC(=O)NCc2cccc(C(F)(F)F)c2)C[C@H](C(=O)N2CCOCC2)[C@@]31C` (some centres undefined), 2.71%. In the case of `CCN(CC)c1ccc(C(=O)OCC(=O)c2ccco2)cc1` it was 83.2% (active); in that of `Cc1ccccc1CC1(CO)CCCN(C(=O)c2cc(-c3ccccc3)no2)C1` (centres undefined), 6.1%. For `CCCN(C(=O)CSc1nnc(N)s1)c1c(N)n(Cc2ccccc2)c(=O)[nH]c1=O`, the activation is -11.7%. In the case of `N#CC(Cc1cc2ccccc2n1S(=O)(=O)c1ccccc1)OCc1ccccc1` (centres undefined) it was -2.16%; in that of `NC(=O)C1(Nc2ccc(-c3ccccc3)cc2)CCCC1`, 5.06%; in that of `O=C(COC(=O)c1ccccc1)c1ccc2c(c1)OCCO2`, 17.6%.

For `COC(=O)[C@@H]1CCCN1C(=O)c1cc(COc2cccc3cccnc23)on1`, the activation was -6.69%. Take `CC(C)(C)OC(=O)C[C@@H]1C/C=C\C[C@@H](CC(=O)N(CCO)Cc2ccccc2)C(=O)N[C@H](Cc2ccccc2)COC1=O`: the activation was 8.13%. Regarding `Cc1ccc(-c2noc(C3CCCN(C(=O)c4cccc(Cl)c4)C3)n2)o1` (centres undefined), the activation is 102% (active). On to `CCCCN(C(=O)c1cccc(N2C(=O)c3ccccc3C2=O)c1)c1c(N)n(CCCC)c(=O)[nH]c1=O`, for which the activation is -1.35%.

For `O=C(c1cnn2ccccc12)N1CCc2ccccc21`, the activation was 91.5% (active). Consider `Cn1c(-c2ccc(C(F)(F)F)cc2)cc2onc(-c3ccccc3)c2c1=O`, for which the activation was 126% (active). Next, `COc1ccc(C2=Nn3c(nnc3-c3ccccc3OC)SC2)cc1OC1CCCC1`: -62.2%; `CCCNC(=O)c1c(Cl)cnn1-c1ccc(C)cc1`: 69.7%. With `COc1ccc(Cn2cc(CN3CCS(=O)(=O)N(Cc4ccc(-c5cccc(Cl)c5)cc4)C(C)C3=O)nn2)cc1` (centres undefined), the activation is 0.982%. In the case of `Cc1ccc(NC(=O)C2CCC(C(C)(C)C)CC2)cc1S(=O)(=O)N1CCOCC1` (centres undefined) it was -5.55%. Next, `COc1ccc(N2CCN(Cc3nnc(-c4ccccc4)o3)CC2)cc1`: -2.12%; `FC(F)(F)c1ccnc(Oc2ccc(C3=NCCS3)cc2)c1`: 102% (active). Next, `COc1ccc(C(=O)NC2CCN(C(=S)Nc3ccccc3)CC2)cc1`: -0.484%. Regarding `CCOC(=O)C(C)n1cnc2sc(C)c(C)c2c1=O` (centres undefined), the activation is 2.04%.

Turning to `CC(C)CNC(=S)NC(=O)c1ccc(Cl)cc1`, the activation was 112% (active).

As to `COc1ccc(-c2nc3cc(C)ccn3c2NC2CCCCC2)cc1SC1CCCCC1`, the activation was 7.59%. On to `Nc1cc2c(cc1Br)-c1ccc(F)cc1C2=O`, for which the activation is 7.07%. In the case of `CCN(CC)C(=O)[C@H]1C[C@H](CC(=O)NCC23CC4CC(CC(C4)C2)C3)C(=O)N2CCc3c([nH]c4cc(CCC(=O)N(C)C)ccc34)[C@]12C` it was -10.9%; in that of `CCN1CCC(O)(/C=C/c2ccc(C)cc2)C(C(=O)/C=C/c2ccc(C)cc2)C1` (centres undefined), -75.9%. Regarding `Cc1ccc(-c2csc(NC3OC(=O)c4ccccc43)n2)cc1` (centres undefined), the activation was -32.1%. As to `O=C(Cc1ccc(NC(=O)C2CCCN(C(=O)C3CCCCC3)C2)cc1)Nc1cccc(C(=O)N2CCCCC2)c1` (centres undefined), the activation is 2.88%.

With `COCCNC(=O)Cn1cc(C(=O)c2cccs2)c2ccccc21`, the activation is 7.95%. Regarding `CC(=NNC(=O)c1ccncc1)c1ccc(Cl)c(Cl)c1`, the activation is 4.45%. As to `COc1ccccc1OCCCC(=O)Nc1ccc2c(c1)OCCO2`, the activation was 24.7%.

With `C=CC[C@H](CC(=O)N(CCO)Cc1ccccc1)C(=O)N[C@@H](COC(=O)[C@@H](CC=C)Cc1ccc(F)cc1)Cc1ccccc1`, the activation is 8.2%. In the case of `O=C(O)c1ccc(N/N=C/c2ccc3ncccc3c2)cc1` it was -58.9%; in that of `CCc1ccccc1OCC(=O)Nc1ccc2c(c1)OCCO2`, 89.7% (active). As for `CC(C)n1cnc2c(NCc3ccccc3)cc(OCC3CCN(C)CC3)cc21`, the activation was -31%. With `Cc1ccc(N/C=C/C(=O)c2ccccc2)cc1C`, the activation was -1.56%. In the case of `CC(C)Cc1nnc(N)s1` it was -14.5%; in that of `COC1=NC2=NCCN2C(OC)=N1`, 4.31%; in that of `CCCCNC(=O)C(C)N(CCN(C)C)C(=O)CCCCCN1C(=O)NC(c2ccc(Cl)cc2)C(C(=O)OCc2ccccc2)=C1C` (centres undefined), -93.7%. As to `COc1ccc(CNC(=O)C[C@H]2C[C@H](C(=O)N3CCOCC3)[C@@]3(CCC4CCCC4)c4[nH]c5ccc(Cl)cc5c4CCN3C2=O)cc1OC`, the activation is -70.8%.

`C=CCn1c(=O)n(C)c2c(=O)n(C)c(=O)n(C)c21`: the activation is -2.68%. On to `O=C(NNC(=S)NC1CCCCC1)c1ccccc1Cl`, for which the activation was 9.14%. Next, `Cc1occc1C(=O)Nc1nnc(C2CCCCC2)s1`: 91.3% (active); `Clc1ccc(-c2csc(-c3ccncc3)n2)cc1`: 33.5%.

Values taken from PubChem BioAssay AID588334 (Broad Institute, 2011).
